In all, about 4,700 compounds went through this assay and about 360 (7.7%) were called active. These entries were drawn from the full list. Values without a mark were called inactive.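 The calls were made as follows: active = inhibition above a cutoff derived from the DMSO control wells (cut at about 30% in these data); inactive = the rest.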

The experiment is described as follows: AlphaScreen optical interference compounds, counter-screen for MITF inhibitor project, biochemical, triplicate (AID 1259376). To be noted: LysRS AlphaScreen counterscreen, signal interference, at 2.6 µM, active compounds read high.
As for `N#Cc1ccc(OCC(=O)Nc2nc(-c3ccccn3)cs2)cc1`, the inhibition (as a rule, the relative decrease from the control value, in per cent) is 100% (active).
The value for `N#Cc1nc(COc2cccc(Cl)c2)oc1NCCCn1ccnc1` was 65.7% (active); that for `CC(=O)c1cccc(N2C(=O)c3cccnc3C2=O)c1` was 27.9%; that for `O=[N+]([O-])c1ccc(OCc2nnc(SCCN3CCOCC3)n2-c2ccccc2)cc1` was -4.47%.
Next, `CCCS(=O)(=O)N1CCN(Cc2ccc(OC)c(OCc3ccccc3)c2)CC1`: 9.8%; `COc1cc(CN2CCN(Cc3cccnc3)CC2)cc(OC)c1OC`: 18.8%.
Next, `COc1cccc(CN2CCN(C(=O)c3ccccc3F)CC2)c1`: -7%.
With `O=C(O)C1C2C=CC(O2)C1C(=O)Nc1nccs1` (configuration not stated), the inhibition was 13.2%.
Regarding `Cc1cccc(CSc2n[nH]c(=O)[nH]c2=O)c1`, the inhibition was -7.01%.
The value for `CCOc1ccc(OCCCCNCCO)cc1` was 15.9%; that for `C=CCn1c(SCC(=O)Nc2nc3ccccc3s2)nc(O)cc1=O` was -1.43%; that for `c1cc2c(cc1CN1CCN(C3CCCCC3)CC1)OCO2` was 2.75%.
The value for `CN(CCC(=O)O)Cc1cccc(Cl)c1` was -6.2%.
The value for `Cc1ccc(NC(=O)CNCCCSc2ccccc2)cc1C` was 20.6%; that for `CCN1CCN(CCOCCOc2ccc([N+](=O)[O-])cc2)CC1` was 9.29%; that for `COc1ccc(CN2CCN(Cc3ccccc3OC)CC2)cc1Br` was 7.62%.
As for `CCN(CC)C(=O)C1CCCN(Cc2cccc(Cl)c2)C1` (configuration not stated), the inhibition was 14.2%.
The value for `O=C1NC(c2ccccc2[N+](=O)[O-])C(C(=O)c2cccs2)C(O)(C(F)(F)F)N1` (configuration not stated) was 12.5%.
Next, `CC1CCN(S(=O)(=O)c2ccc(Cl)c(C(=O)Nc3ccccc3[N+](=O)[O-])c2)CC1`: 14.3%; `Cc1cc(NC(=O)CSc2ccc(-c3ccccn3)nn2)no1`: 93.4% (active).
Next, `COc1cc(CN2CCN(Cc3ccc(Cl)cc3)CC2)c([N+](=O)[O-])cc1OC`: 4.12%.
For `Clc1ccc(CN2CCN(CC3CC=CCC3)CC2)cc1` (configuration not stated), the inhibition was 1.68%.
Next, `COCCCN1C(=O)c2cccc3c(C(=O)c4ccccc4)ccc(c23)C1=O`: 12.9%; `CC1CCC2C(=O)N(c3ccc(I)cc3)C(=O)C2C1` (configuration not stated): 0.06%.
Take `c1cncc(CCNc2ccc3ncc(-c4cc5ccccc5o4)n3n2)c1`: the inhibition was 6.63%.
Regarding `COC(=O)c1sc(NC(=O)c2ccccc2C)c(C#N)c1C`, the inhibition was -2.84%.
Next, `COc1cccc(CN2CCN(CCCc3ccccc3)CC2CCO)c1` (configuration not stated): -5.46%.
Consider `CCN(CC)CC(=O)Nc1c2c(nc3ccccc13)N(c1cccc(C)c1)CC2`, for which the inhibition is 1.32%.
With `COc1cccc(/C=C(\C#N)c2nc3ccccc3[nH]2)c1OCc1ccc(Cl)cc1Cl`, the inhibition is 0.18%.
With `COc1cccc(CN2CCC(C(=O)NCCc3ccccc3)CC2)c1`, the inhibition is 13.6%.
With `COc1cc(CN2CCN(Cc3ccccc3Br)CC2)cc(OC)c1`, the inhibition is 9.78%.
With `CCOc1ccccc1N1CCN(Cc2cc(OC)c(O)c([N+](=O)[O-])c2)CC1`, the inhibition was 16.9%.
With `COc1ccc(CN2CCN(Cc3cc(OC)c(OC)c(OC)c3)CC2)cc1`, the inhibition was 14.7%.
On to `COc1cccc(CN2CCN(C/C=C/c3ccccc3)CC2)c1OC`, for which the inhibition was 5.04%.
Regarding `COc1cccc(CN2CCN(Cc3ccc(C(F)(F)F)cc3)CC2)c1OC`, the inhibition is -5.41%.
Next, `Cc1n[nH]c(=O)nc1N/N=C/c1cccs1`: 100% (active).
Next, `COc1ccccc1CN1CC(C)OC(C)C1` (configuration not stated): 3.15%; `COc1cc(CN(CCN(C)C)Cc2ccccc2)cc(OC)c1`: 2.44%; `c1ccc(Oc2cccc(OCCCCn3cncn3)c2)cc1`: 0.8%.
Next, `CCN1CCN(CCCCOc2ccccc2F)CC1`: 6.82%; `CC1CCCC(N2CCN(Cc3ccccc3Cl)CC2)C1` (configuration not stated): -7.94%; `CC(NCCCN1CCOCC1)C(=O)Nc1ccccc1` (configuration not stated): 12.1%.
For the compound `CCCCC(=O)NCc1ccc(F)cc1`, the inhibition was 10.9%.
Next, `Cc1cc(S(=O)(=O)Nc2ccc3c(c2)OCCO3)ccc1-n1cnnn1`: 14%; `Cc1nc(NC2CC2)cc(-c2ccc(F)cc2)n1`: 14.2%; `CSc1nnc(SCc2nc3sc(C(=O)O)c(C)c3c(=O)[nH]2)s1`: 11.5%.
As to `O=C(Cc1cccs1)N/N=C\C=C\c1ccco1`, the inhibition is -6.28%.
Consider `CCCn1c(C)cc(-c2csc(NC(=O)Cc3ccsc3)n2)c1C`, for which the inhibition is 12%.
The value for `O=C1c2ccccc2C(O)N1Cc1ccccc1Cl` (configuration not stated) was 0.5%.
Next, `Fc1cccc(Cl)c1Cn1nnc(-c2ccncc2)n1`: 12.8%; `CCOc1cccc(C2C(C(=O)OCCOc3ccccc3)=C(C)NC3=C2C(=O)CCC3)c1` (configuration not stated): 14.4%; `CC[C@@H]1NC(=O)[C@H]2CN(C(=O)NCc3ccccc3)CCN2C1=O`: 2.23%.
For `CCSc1ccccc1C(=O)N1CCN(c2ccc(-c3ccccn3)nn2)CC1`, the inhibition is 101% (active).
Next, `Cc1ccc(CN2CCN(Cc3ccncc3)CC2)cc1`: 16.6%; `CCS(=O)(=O)N1CCN(C2CCCCC2C)CC1` (configuration not stated): 7.29%.
The value for `COc1ccc(OC)c(CN2CCN(Cc3ccc(Cl)cc3)CC2)c1` was 15.1%; that for `CN1CCN(CCC(=O)N/N=C/c2ccsc2)CC1` was -5.86%; that for `N#Cc1ccc(/C=N/NC(=O)c2cc([N+](=O)[O-])cc([N+](=O)[O-])c2)cc1` was -2.55%.
On to `Clc1cccc(CN2CCN(C3CCCC3)CC2)c1`, for which the inhibition was 9.81%.
Next, `CC1CCCCC1NC(=O)CSc1nnc(-c2ccncc2)n1CCCN(C)C` (configuration not stated): 14.7%; `NS(=O)(=O)c1cccc(NC(=O)COc2ncnc3sc(-c4ccccc4)cc23)c1`: 20.8%.
Next, `CCNc1nc(NCC)nc(C(=O)O)n1`: 77% (active).

The values are drawn from PubChem BioAssay AID1259376 (The Scripps Research Institute Molecular Screening Center, 2018).
